Test results taken from PubChem BioAssay AID430 (Sanford-Burnham Center for Chemical Genomics, 2006).
The campaign covered roughly 63,000 compounds. About 1,100 (1.7%) were called active. The sample holds actives, similar compounds and a random draw of the others, so the mix is not that of the screen. Potency and affinity values are given separately. A number with no mark means an inactive call. Rule as the data show it: active = cytotoxicity above about 50%; inactive = the rest.

Experiment: HPDE-C7 pancreatic duct cell viability loss – fluorescence, HTS (AID 430);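 also: cells exposed to compound for 48 hours before viability readout; 0% = vehicle and 100% = reference cytotoxic drug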
Conditions: HPDE-C7 pancreatic duct cells viability, at 10 µM, stronger effect = higher value

Row | SMILES | cytotoxicity
1 | O=S1(=O)N=C(Nc2nc3c(s2)CCCC3)c2ccccc21 | -10%
2 | O=S(=O)(NCCc1csc(-c2ccccc2)n1)c1ccc2c(c1)OCCO2 | 6.2%
3 | CCN1CCN(c2ncnc3c2cnn3-c2ccc(C)cc2C)CC1 | -8.1%
4 | Cc1oc(C(=O)O)cc1CSc1nnc(-c2ccccc2)n1C | -2.3%
5 | CCCCC(=O)O[C@]1(C(=O)CO)CC[C@H]2[C@@H]3CCC4=CC(=O)CC[C@]4(C)[C@H]3[C@@H](O)C[C@@]21C | 8.3%
6 | CCOc1ccc(-c2ncncc2-c2ccc(OC)cc2)c(O)c1 | -11.9%
7 | COc1ccc(C2c3c(-c4cc(Cl)c(C)cc4O)n[nH]c3C(=O)N2Cc2cccnc2)cc1OC (configuration not stated) | 26.6%
8 | Cc1csc(NC(=O)c2ccco2)n1 | -14.7%
9 | Cc1cccc(-n2c(SCC(=O)Nc3nonc3C)nnc2-c2ccoc2C)c1 | -16.1%
10 | COc1cc2c(C#N)c(N3CCN(c4ccccc4OC)CC3)nc(N)c2c(N)n1 | 54.8% (active)
11 | Cc1ccc(-c2csc3ncnc(-n4nc(C)cc4N)c23)cc1 | 0.5%
12 | CCOC(=O)C1CCCN(C(=O)c2cn(CC)c3ccc(S(=O)(=O)N4CCCC4)cc3c2=O)C1 (configuration not stated) | -6.2%
13 | O=C(O)C1C2C=CC(C2)C1C(=O)NCc1ccoc1 (configuration not stated) | -8.3%
14 | CC(=O)N1C(=O)C2(Nc3ccccc3N2)c2ccccc21 | -0.7%
15 | C=CCNc1oc(Cc2cccc3ccccc23)nc1C#N | -12%
16 | CCc1nccn1S(=O)(=O)c1ccc(C)c(C)c1 | 2.1%
17 | COC(=O)c1ccc(COC(=O)c2ccc(-n3cnnn3)cc2)o1 | -1.9%
18 | CN1/C(=C\C(=O)C(F)F)C(C)(C)c2ccccc21 | -24.8%
19 | COc1ccccc1C(=O)OCC(=O)Nc1ccc(OC(F)F)cc1 | 5.1%
20 | O=C(Nc1ccc(Oc2ccc(NC(=O)c3ccco3)c(NC(=O)c3ccco3)c2)cc1)c1ccco1 | 25%
21 | O=C(NCc1cccnc1)C1CC(c2ccc(F)cc2)=NO1 (configuration not stated) | -10.8%
22 | O=c1cc(-c2ccccc2)[nH]c2ccccc12 | 60.9% (active)
23 | CCc1nc(N2CCN(C(=O)c3ccco3)CC2)c2oc3ccccc3c2n1 | 22.2%
24 | CSCCC(NC(=O)c1ccccc1)C(=O)NCc1ccco1 (configuration not stated) | -8.6%
25 | COCCNC(=O)C(c1ccccc1C)N(CCOC)C(=O)Cn1nnc2ccccc21 (configuration not stated) | 4.3%

Row | SMILES | cytotoxicity
26 | Cn1c(=O)c2c(nc(N3CCCCC3)n2CCSc2nc3ccccc3o2)n(C)c1=O | -14.5%
27 | O=C(C1CCN(c2nnc(-n3cccc3)s2)CC1)N1CCN(Cc2ccc3c(c2)OCO3)CC1 | -3.5%
28 | CCCCCn1c(N)c(C#N)c2nc3ccccc3nc21 | 3.3%
29 | CCOC(=O)N1CCN(S(=O)(=O)c2ccc(C(=O)Nc3nc4ccc(F)cc4s3)cc2)CC1 | -8%
30 | CCN(CC)CCCNC(=O)C1CCN(C(=O)c2cc3sccc3n2Cc2ccc(F)cc2)CC1 | 20.7%
31 | Cc1cc(C)n2nc(SCC(=O)NCc3ccco3)nc2n1 | -20.4%
32 | Cc1ccc(Oc2ccc(NC(=O)c3ccco3)cc2)cc1 | 78.8% (active)
33 | COC(=O)c1ccccc1NC(=O)c1cc2sccc2n1C | 3.3%
34 | O=C(Nc1ccccc1)N(Cc1cccs1)C1CCCC1 | -7.6%
35 | CC(C)NC(=O)Cn1c(SCC(=O)N2CCCc3ccccc32)nc2ccccc21 | -5.8%
36 | COc1ccccc1Oc1ccc(S(=O)(=O)Nc2cccnc2)cc1 | 51.5% (active)
37 | Cc1nc(NC(=O)c2ccccc2)sc1-c1csc(N)n1 | 39.2%
38 | CC(C)(C)c1ccc(Cn2nnc3c(=O)[nH]c(C4CCN(C(=O)Cc5cccs5)CC4)nc32)cc1 | 0.2%
39 | c1cn2c(NC3CCCC3)c(-c3ccc(N4CCOCC4)cc3)nc2cn1 | 2.8%
40 | COc1ccc(CCN2CC(C(=O)O)CC2=O)cc1 (configuration not stated) | 1.2%
41 | COc1cc2c(cc1OC)C(c1cc(OC)c(OC)c(OC)c1)NCC2 (configuration not stated) | 4.6%
42 | COc1ccc(Cl)cc1N(CC(=O)N1CCN(Cc2ccccc2)CC1)S(C)(=O)=O | -0.8%
43 | Cc1ccc(-c2nnn(CCC(=O)N3CCCCC3C)n2)cc1 (configuration not stated) | -5.2%
44 | CC(=O)Nc1ccc(S(=O)(=O)NCC2CCC(C(=O)N3CCCCCC3)CC2)cc1 (configuration not stated) | -6.2%
45 | C=C(C)CSc1nc2ncccc2[nH]1 | -0.6%
46 | O=C(Nc1ccccc1C(=O)N1CCCC1)C1CCN(c2ncccn2)CC1 | -9.4%
47 | O=C(Nc1ccc(-c2nc3ccccc3o2)cc1)C1CCCO1 (configuration not stated) | 2.5%
48 | Cc1cc(=O)[nH]c(SC/C=C/c2ccccc2)n1 | -13.4%
49 | O=C(Cc1c(O)c2ccccc2[nH]c1=O)NCc1cccc(F)c1 | 2.7%
50 | O=C(Nc1ccc2nc(-c3ccc(Br)o3)[nH]c2c1)c1cccs1 | 53.5% (active)

Row | SMILES | cytotoxicity
51 | Cc1noc(C)c1S(=O)(=O)Nc1ccc(C(=O)N2CCN(c3ccc(Cl)cc3)CC2)cc1 | -12.9%
52 | COc1cc2nc(NC(=O)c3ccccc3)[nH]c(=O)c2cc1OC | 13.3%
53 | CCOC(=O)N1CCC(NCCNC(=O)c2cccs2)CC1 | -6.4%
54 | CNC(=O)C1CC(=O)N(Cc2ccc3c(c2)OCO3)C(=Nc2ccc(F)cc2)S1 (configuration not stated) | 3.4%
55 | COc1ccc(-c2noc(-c3cc(Cl)ccc3Cl)n2)cc1OC | -2.3%
56 | CC(=O)N(Cc1cc(=O)[nH]c2ccccc12)c1cccc(C)c1 | 12%
57 | Cc1cccc2cc3c(nc12)SC(=NCC1CCCO1)N(Cc1ccco1)C3 (configuration not stated) | 53.7% (active)
58 | CCOc1cc(NC(=O)c2ccco2)c(OCC)cc1NC(=O)CCC(=O)NCc1cccnc1 | 32.8%
59 | COc1ccc(C(=O)n2cnc(N)n2)cc1 | 2.7%
60 | COc1cccc(C2=NOC(C(=O)N3CCN(C(=O)c4ccco4)CC3)C2)c1 (configuration not stated) | -8.5%
61 | Cn1c(=O)c2c(nc(SCCN3CCOCC3)n2Cc2ccc(F)cc2)n(C)c1=O | 3.9%
62 | CC(=O)Nc1ccc(NS(=O)(=O)c2ccc(Cl)c(C(=O)O)c2)cc1 | 0.9%
63 | COc1ccc(S(=O)(=O)N2CC(C)N(S(=O)(=O)c3ccc(OC)cc3)CC2C)cc1 (configuration not stated) | -4.1%
64 | COc1ccc(NC(=O)CSc2nc3c(c(=O)n2-c2ccc(F)cc2)SCC3)cc1 | 14.2%
65 | COCc1cc(=O)[nH]c(Nc2nc3ccc(C)cc3o2)n1 | 51.7% (active)
66 | COc1ccc(-c2noc(CSc3nc4ccccc4c(=O)n3-c3ccccc3)n2)cc1OC | -10.3%
67 | Oc1ccc(-c2nc(-c3ccc(O)c(O)c3)cs2)cc1 | 73.5% (active)
68 | COc1ccc(C)cc1NC(=O)COCC(=O)O | -11.8%
69 | Cc1ccc(S(=O)(=O)N2CCN(C(=O)COC(=O)COc3ccccc3)CC2)cc1 | 7.4%
70 | Cc1ccc(C)c(Cn2c(=O)n(CCC(=O)NCc3ccco3)c(=O)c3ccccc32)c1 | -14.5%
71 | O=C(NC1CCCCC1)c1sc(=S)n2c1[nH]c(=O)c1ccccc12 | 82.6% (active)
72 | O=C(NC1CCCCC1)c1ccc(Cn2cc(Br)cn2)o1 | -6.8%
73 | CC1=CC(C)(C)Nc2ccc(C)cc21 | -10.9%
74 | Cc1cc(N2CCN(C(=O)c3ccco3)CC2)n2nc(C)nc2n1 | 3%
75 | CCC(=O)NC1=C(C#N)C2(CCCC2)Cc2ccccc21 | 10.4%

Row | SMILES | cytotoxicity
76 | CCCCN(CC)S(=O)(=O)c1ccc(C(=O)Nc2nnc(COC)o2)cc1 | 17.5%
77 | COc1ccc2nc(NC(=O)c3ccc4ncsc4c3)sc2c1 | 0.5%
78 | Cc1cc(-c2cc(-c3ccc(Cl)cc3)nc(N)c2C#N)co1 | 77.8% (active)
79 | O=C(c1ccco1)N1c2ccccc2Sc2ccccc21 | 4.4%
80 | CCOC(=O)C1=C(c2ccccc2)NC(SCC(=O)Nc2ccccc2C)=C(C#N)C1c1ccco1 (configuration not stated) | 32.9%
81 | Cc1[nH]c(=O)[nH]c(=O)c1S(=O)(=O)N1CCCC(C(=O)NCCc2ccc(Cl)cc2)C1 (configuration not stated) | -9.4%
82 | Cc1cc(NC(=O)c2cc(-c3cccs3)nc3ccccc23)no1 | 13.3%
83 | Cc1cc(NC(=O)CCC(=O)N(c2ccccc2)C(C(=O)NCC2CCCO2)c2cccnc2)no1 (configuration not stated) | -0.6%
84 | O=C(Nc1ccc2c(c1)OCO2)C(c1ccc(Cl)cc1)N1CCC2(CC1)OCCO2 (configuration not stated) | 4.2%
85 | Cc1cc2cc(CCNC(=O)CC(C)C)c(=O)[nH]c2cc1C | 3.7%
86 | COc1ccc(NC(=O)CN(C)S(=O)(=O)c2cccc3cccnc23)cc1 | -4.1%
87 | C=CCn1c(O)c(C2=c3ccccc3=NC2=O)sc1=Nc1ccc(O)cc1 | 111% (active)
88 | O=C(CC1Oc2ccccc2NC1=O)NCCCN1CCN(C2CCCCC2)CC1 (configuration not stated) | 2.6%
89 | CCCCOC(=O)Cn1c(=O)c2c(nc(Br)n2Cc2ccccc2)n(C)c1=O | -12.6%
90 | Cc1ccc(SC/C(O)=C(\C#N)c2nc3ccccc3n2C)cc1 | 16.2%
91 | COc1ccc(CC(=O)Nc2ccc(-c3noc(-c4cc(OC)c(OC)c(OC)c4)n3)cc2)cc1 | -2.7%
92 | C=CCn1c(SC(CCO)C(=O)NCc2ccco2)nc2sc3c(c2c1=O)CCC3 (configuration not stated) | 6.3%
93 | O=C(O)CCC1COc2ccccc2O1 (configuration not stated) | -3.3%
94 | Cc1c(C(=O)OCCOC(C)C)[nH]c2c1C(=O)CC(C)(C)C2 | -12%
95 | COCCn1nnnc1C(c1ccc(OC)cc1OC)N1CCN(c2ccccc2)CC1 (configuration not stated) | -2%
96 | O=C(O)C1CC(=O)N(Cc2ccccc2)C1 (configuration not stated) | -5.6%
97 | CC(=O)N1CCc2cc(S(=O)(=O)CCC(=O)N3CCN(C(=O)c4ccco4)CC3)ccc21 | 1.6%
